Records with an inconclusive call do not appear. Active and inactive are the calls of the source. The call rests on the fitted dose curve; in most records, active means well fitted curve in the direction sought with a large enough effect; inconclusive means small, poorly fitted or top-dose-only effect, or another doubt; inactive means no such curve, though single readings can be large; an effect the other way counts as inactive or inconclusive.
Legend:
[1] = biological target: Cellular tumor antigen p53 (Homo sapiens) (UniProt P04637); assay: Primary qHTS for small molecule compounds that upregulate eGFP-tagged delta133p53alpha (in N-terminal) cells. (AID 2060322); conditions: NCI-H358 eGFP-delta133p53alpha fluorescence, 24 h; activation: active compounds read high;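 further: 0% = DMSO vehicle and 100% = reference activator; nearly all actives have a fitted effect of over 75% in size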
Procedure, shortened: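 NCI-H358 cells pre-induced 24 h with 10 ng/ml doxycycline to express N-terminal eGFP-delta133p53alpha, then dosed 24 h at 37C without doxycycline; fixed, Hoechst-stained, GFP intensity by laser scanning cytometry, normalized to DMSO (0%) and 57.5 uM 5-azacytidine (100%).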

[2] = biological target: Aldehyde dehydrogenase, mitochondrial (Homo sapiens) (UniProt P05091); assay: qHTS for Inhibitors of the Aldehyde Dehydrogenase Family (ALDH2) Primary screen (AID 2061308); conditions: ALDH2 enzyme inhibition qHTS, 1536-well; series mostly up to 56 µM;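 further: plate controls were vehicle for no effect and reference inhibitor for full effect; nearly all actives have a fitted effect of over 55% in size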
[3] = biological target: Retinaldehyde dehydrogenase 3 (Homo sapiens) (UniProt P47895); assay: qHTS for Inhibitors of the Aldehyde Dehydrogenase Family (ALDH1A3) Primary screen (AID 2061315); conditions: ALDH inhibition qHTS; series mostly up to 56 µM;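 further: plate controls were DMSO vehicle for no effect and reference inhibitor for full effect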

Chain of Cellular tumor antigen p53 (Homo sapiens) (P04637 whole entry, looked up): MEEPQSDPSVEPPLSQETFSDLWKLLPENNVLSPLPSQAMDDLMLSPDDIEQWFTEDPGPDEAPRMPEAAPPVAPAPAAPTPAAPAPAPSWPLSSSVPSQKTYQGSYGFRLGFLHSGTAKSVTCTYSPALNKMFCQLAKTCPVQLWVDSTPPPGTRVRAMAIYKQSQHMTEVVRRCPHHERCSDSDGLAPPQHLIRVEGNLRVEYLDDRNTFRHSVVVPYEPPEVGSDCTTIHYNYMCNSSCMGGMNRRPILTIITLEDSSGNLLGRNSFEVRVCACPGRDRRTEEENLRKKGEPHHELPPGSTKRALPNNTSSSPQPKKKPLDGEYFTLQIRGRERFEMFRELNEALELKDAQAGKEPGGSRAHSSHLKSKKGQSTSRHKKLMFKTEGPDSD

COC1CC(=O)C23C(=O)NC(CC(C)C)C2C(C)C(C)=CC3/C=C(\C)CCCC1O (stereo unspecified)
inactive: activation [1] 16.8% | Potency [2] | Potency [3]

C/C=C(/COC(=O)/C(C)=C/C)C(=O)OC(CC)c1ccc(OC)c(OC)c1 (stereo unspecified)
inactive: activation [1] -15.2% | Potency [2] | Potency [3]

COc1cc(/C=C/C(=O)OC2[C@H](O)CC(O)(C(=O)O)C[C@H]2O)ccc1O (stereo partly specified)
inactive: activation [1] 7.63% | Potency [2] | Potency [3]

N#Cc1ccc(-c2ccc(S(=O)(=O)Nc3cccc(N)n3)cc2)cc1
inactive: activation [1] 2.86% | Potency [2] | Potency [3]

COc1cc(O)c2c(c1Cl)CC(C)OC2=O (stereo unspecified)
inactive: activation [1] 7.14% | Potency [2] | Potency [3]

CC1(C)CCCC2(C)C1C(O)C=C(CO)C2(O)CO (stereo unspecified)
inactive: activation [1] -13.7% | Potency [2] | Potency [3]

CN(CC1COCCO1)S(=O)(=O)Nc1ccc2ccc3ncc(-c4cnn(C)c4)cc3c(=O)c2c1 (stereo unspecified)
inactive: activation [1] 0.893% | Potency [2] | Potency [3]

CCC(C)/C=C(C)/C=C/C1=CC2=C(Cl)C(=O)C(C)(OC(C)=O)C(=O)C2=CN1C(CCC(=O)O)C(=O)O (stereo unspecified)
inactive: activation [1] -13% | Potency [2] | Potency [3]

C=C[C@@H]1[C@H](O[C@@H]2O[C@H](CO)[C@@H](O)[C@H](O)[C@H]2O)OC=C(C(=O)O)[C@H]1CCOC(=O)/C=C/c1ccc(O)c(O)c1
inactive: activation [1] -7.63% | Potency [2] | Potency [3]

C[C@@]12CC3(S(=O)(=O)O)OC(O1)[C@]1(COC(=O)c4ccccc4)[C@H]3C[C@]21O[C@@H]1O[C@H](CO)[C@@H](O)[C@H](O)[C@H]1O
inactive: activation [1] 14.5% | Potency [2] | Potency [3]

CC1=CC2/C=C(\C)CCC3OC(C)(C)OC3CCC(=O)C23C(=O)NC(CC(C)C)C3C1C (stereo unspecified)
inactive: activation [1] -10.7% | Potency [2] | Potency [3]

CCNC(=O)[C@@H]1CCCN1C(=O)[C@H](CCCN=C(N)N)NC(=O)[C@H](CC(C)C)NC(=O)[C@@H](C)NC(=O)[C@H](Cc1ccc(O)cc1)NC(=O)[C@H](CO)NC(=O)[C@H](Cc1c[nH]c2ccccc12)NC(=O)[C@H](Cc1cnc[nH]1)NC(=O)[C@@H]1CCC(=O)N1
inactive: activation [1] -6.33% | Potency [2] | Potency [3]

CC(=O)N[C@H]1[C@H](O[C@H]2CC[C@]3(C)C4CC=C5[C@@H]6CC(C)(C)CC[C@]6(C(=O)O)[C@H](O)C[C@@]5(C)[C@]4(C)CC[C@H]3C2(C)C)O[C@H](CO)[C@@H](O)[C@@H]1O (stereo partly specified)
inactive: activation [1] 9.82% | Potency [2] | Potency [3]

COc1ccc(OC2OC(CO[C@@H]3O[C@@H](C)[C@H](O)[C@@H](O)[C@H]3O)C(O)C(O)C2O)cc1OC (stereo partly specified)
inactive: activation [1] 8.4% | Potency [2] | Potency [3]

C=CCc1ccc(O[C@@H]2O[C@H](CO)[C@@H](O)[C@H](O)[C@H]2O)c(O[C@@H]2O[C@H](CO)[C@@H](O)[C@H](O)[C@H]2O)c1
inactive: activation [1] -13.7% | Potency [2] | Potency [3]

C=C(C(=O)O)[C@@H]1CC[C@@]2(C)CCC[C@@](C)(O)[C@@H]2C1
inactive: activation [1] 10.7% | Potency [2] | Potency [3]

C[C@@H]1N[C@H]2N(C1=O)c1ccccc1[C@@]2(O)C[C@@H]1C(=O)N[C@@H](C)c2nc3ccccc3c(=O)n21
inactive: activation [1] -22.9% | Potency [2] | Potency [3]

CC(NC(=O)C(O)C(C)C)C(=O)NC1C(=O)N(C)CCc2ccccc21 (stereo unspecified)
inactive: activation [1] 2.39% | Potency [2] | Potency [3]

O=C(C[C@@H]1C(C(=O)O)=CO[C@@H](O[C@@H]2O[C@H](CO)[C@@H](O)[C@H](O)[C@H]2O)/C1=C\CO)OCCc1ccc(O)c(O)c1
inactive: activation [1] -14.3% | Potency [2] | Potency [3]

CCC(C)C(=O)O[C@H]1[C@@H](OC(=O)c2ccoc2)C[C@](C)(O)[C@]23OC(C)(C)[C@H](C[C@H](OC(=O)c4ccoc4)[C@]12COC(C)=O)[C@H]3OC(C)=O (stereo partly specified)
inactive: activation [1] 17.6% | Potency [2] | Potency [3]

CC1OC(OC2C(OC3C(O[C@H]4CC[C@@]5(C)C(CC[C@]6(C)C5C(=O)C=C5C7CC(C)(C)CC(O)[C@]7(C)CC[C@]56C)C4(C)C)OC(C(=O)O)C(O)C3O)OCC(O)C2O)C(O)C(O)C1O (stereo partly specified)
inactive: activation [1] 2.29% | Potency [2] | Potency [3]

CC1(C=O)CCCC2(C)C1CCC13CC(CO)C(CCC12)C3 (stereo unspecified)
inactive: activation [1] -9.92% | Potency [2] | Potency [3]

COc1ccc(C[C@H]2COC(=O)[C@@H]2Cc2ccc(O[C@@H]3O[C@H](CO)[C@@H](O)[C@H](O)[C@H]3O)c(OC)c2)cc1OC
inactive: activation [1] 15.2% | Potency [2] | Potency [3]

CC1CCC2(C=O)C(CO)=CCCC2C1(C)CC(=O)O (stereo unspecified)
inactive: activation [1] -0.763% | Potency [2] | Potency [3]

C[C@H]1[C@H](C)CC[C@]2(C(=O)O[C@@H]3O[C@H](CO)[C@@H](O)[C@H](O)[C@H]3O)CC[C@]3(C(=O)O)C(=CCC4[C@@]5(C)CC[C@H](O[C@@H]6O[C@H](CO)[C@@H](O)[C@H](O)[C@H]6O)C(C)(C)C5CC[C@]43C)[C@H]12 (stereo partly specified)
inactive: activation [1] 2.68% | Potency [2] | Potency [3]

CC1(C)CC[C@]2(C(=O)O)CC[C@]3(C)C(=CCC4[C@@]5(C)C[C@@H](O)[C@H](O)C(CO)(CO)C5CC[C@]43C)C2[C@@H]1O (stereo partly specified)
inactive: activation [1] -9.16% | Potency [2] | Potency [3]

C[C@@H]1CCC2C(C)(C)[C@H](O)CC[C@]2(C)[C@@]12Cc1c(O)cc3c(c1O2)CN(CCO)C3=O (stereo partly specified)
inactive: activation [1] 11.5% | Potency [2] | Potency [3]

COCC1OC(OC(C)(C)C2CCC3(C)C=C(C4CCC5C4(C)CC(O)C4OC(C(C)(C)O)CCC45C)CCC3O2)C(NC(C)=O)C(O)C1O (stereo unspecified)
inactive: activation [1] 5.34% | Potency [2] | Potency [3]

C/C=C/C=C/C=C/C(=O)OC1C=C(C=O)C(O)(C(=O)O)C2(C)CCCC(C)(C)C12 (stereo unspecified)
inactive: activation [1] -9.92% | Potency [2] | Potency [3]

C[C@@H]1CC[C@]2(C(=O)O[C@@H]3O[C@H](CO)[C@@H](O)[C@H](O)[C@H]3O)CC[C@]3(C)C(=CCC4[C@@]5(C)C[C@@H](O)[C@H](O)[C@@](C)(C(=O)O[C@H]6[C@H](O)C[C@@]7(C)C(CC[C@]8(C)C7CC=C7[C@H]9[C@](C(=O)O[C@@H]%10O[C@H](CO)[C@@H](O)[C@H](O)[C@H]%10O)(CC[C@@H](C)[C@@]9(C)O)CC[C@]78C)[C@@]6(CO)C(=O)O)C5CC[C@]43C)[C@@H]2[C@]1(C)O (stereo partly specified)
inactive: activation [1] 0% | activity change, negative = inhibition [2] -16.3% [at 11.2 µM] | activity change, negative = inhibition [3] -6.62% [at 11.2 µM]

N#C[C@@H]1CCCN1C(=O)CNC12CC3CC(CC(O)(C3)C1)C2
inactive: activation [1] 15% | Potency [2] | Potency [3]

O=C1CCC(c2ccccc2)(C2CCN(Cc3ccc(I)cc3)CC2)C(=O)N1 (stereo unspecified)
inactive: activation [1] 4.33% | Potency [2] | Potency [3]

CC1C(=O)CC2C3C(O)CC(C(=O)O)C12CC3(C)C (stereo unspecified)
inactive: activation [1] 1.53% | Potency [2] | Potency [3]

CC(CCC1(O)OC2CC3C4CC=C5CC(O[C@@H]6O[C@H](CO)[C@@H](O[C@@H]7O[C@H](CO)[C@@H](O)[C@H](O)[C@H]7O)[C@H](O)[C@H]6O[C@@H]6O[C@@H](C)[C@H](O)[C@@H](O)[C@H]6O)CCC5(C)C4CCC3(C)C2C1C)CO[C@@H]1O[C@H](CO)[C@@H](O)[C@H](O)[C@H]1O (stereo partly specified)
inactive: activation [1] 12.5% | Potency [2] | Potency [3]

C=CCc1ccc(O[C@@H]2O[C@H](CO[C@@H]3O[C@H](CO)[C@@H](O)[C@H](O)[C@H]3O)[C@@H](O)[C@H](O)[C@H]2O)c(O)c1
inactive: activation [1] -5.34% | Potency [2] | Potency [3]

CC(=O)N[C@H]1CCN(c2ccc(C3=NOC(CN[S+](=O)([O-])C(C)C)C3)cc2F)C1 (stereo partly specified)
inactive: activation [1] 11.7% | Potency [2] | Potency [3]

C=C1[C@@H]2CC[C@@H]3[C@@](CCC4C(C(=O)O)(C(=O)O)C[C@@H](O[C@@H]5O[C@H](CO)[C@@H](O)[C@H](O)[C@H]5OC(=O)CC(C)C)C[C@]43C)(C2)[C@H]1O (stereo partly specified)
inactive: activation [1] -16% | Potency [2] | Potency [3]

CC1=C2C(=O)C=C(CO)C2[C@H]2OC(=O)[C@H](C)[C@@H]2[C@@H](OC(=O)Cc2ccc(O)cc2)C1 (stereo partly specified)
inactive: activation [1] -11.6% | Potency [2] | Potency [3]

Cc1coc2c1CC1OC1(C)CCC1OC1(C)C2 (stereo unspecified)
inactive: activation [1] 4.46% | Potency [2] | Potency [3]

COc1cc(-c2ccc(O)cc2)c(OC)c(O)c1C1=CC(=O)OC1CC(=O)O (stereo unspecified)
inactive: activation [1] 13.7% | Potency [2] | Potency [3]

Cc1cc(CS(=O)(=O)c2ccccc2)cc(OCc2ccc(CN3CCC[C@H]3CO)cc2)c1
inactive: activation [1] -28.2% | Potency [2] | Potency [3]

C=C(CO[C@@H]1O[C@H](CO[C@@H]2OC[C@](O)(CO)[C@H]2O)[C@@H](O)[C@H](O)[C@H]1O)C1Cc2cc(C(C)=O)ccc2O1 (stereo partly specified)
inactive: activation [1] -12.2% | Potency [2] | Potency [3]

O=C(/C=C/c1ccc(O)cc1)O[C@@H]1C[C@@](O)(C(=O)O)C[C@@H](O)[C@@H]1O
inactive: activation [1] 3.82% | Potency [2] | Potency [3]

CC(=O)OC1C(c2ccccc2)CCC(c2ccccc2)C1OC(C)=O (stereo unspecified)
inactive: activation [1] 1.53% | Potency [2] | Potency [3]

CC(C)C1=CC2=CCC3[C@](C)(CCC[C@@]3(C)C(=O)O)C2CC1=O (stereo partly specified)
inactive: activation [1] 8.93% | Potency [2] | Potency [3]

CCOC(=O)N1c2ccc(C(F)(F)F)cc2C(N(Cc2cc(C(F)(F)F)cc(C(F)(F)F)c2)C(=O)OC)CC1CC (stereo unspecified)
inactive: activation [1] -4.3% | Potency [2] | Potency [3]

CC(=O)OCC(=O)O[C@@H]1[C@H]2[C@@H](OC(=O)c3ccccc3)[C@@H](C)C[C@]2(O)[C@H](OC(C)=O)C2(C)[C@H]3CC(C)(C)C(=O)[C@@H]3CC1(OC(C)=O)[C@@H]2OC(C)=O (stereo partly specified)
inactive: activation [1] -11.6% | Potency [2] | Potency [3]
